Rows were chosen to be rich in hits. Some 2% of all compounds tested hit in one or more screens of this group.
Neddyl block: blocks human cullin neddylation; P61081+Q13564; TR-FRET cullin neddylation, biochemical; inhibition, % at 25 µM; 0.58% of 360,000 active; AID 651699; in the data active = inhibition above about 36%
A3A deaminase: blocks human APOBEC3A ssDNA deamination; recombinant A3A, FAM/TAMRA ssDNA deamination fluorescence; 0.41% of 330,000 active; inhibition, % at 20 µM; AID 493011; P31941;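 active = at least 40% inhibition at 20 µM here, with at most 30% in a related deaminase screen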;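 also: plate controls were A3A with DMSO for no effect and wells lacking A3A enzyme for full effect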
Target sequence (P31941 whole entry, looked up): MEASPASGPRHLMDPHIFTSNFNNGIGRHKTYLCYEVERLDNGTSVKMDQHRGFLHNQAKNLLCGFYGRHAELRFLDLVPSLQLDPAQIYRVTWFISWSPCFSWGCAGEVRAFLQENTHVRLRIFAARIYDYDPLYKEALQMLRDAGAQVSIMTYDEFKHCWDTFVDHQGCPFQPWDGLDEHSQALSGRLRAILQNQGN
GC-A act: GC-A (human) enzyme activation; P16066; HEK293 GC-A cells, cGMP TR-FRET, EC30 ANP; 0% at EC30 ANP, 100% saturating ANP; activation, % at 10 µM; 0.14% of 370,000 active; AID 1671463; in the data active = activation above about 40%
APOBEC3G inh: blocks human APOBEC3G single-stranded DNA deamination; inhibition, % at 20 µM; 0.28% of 330,000 active; Q9HC16; AID 493012; recombinant A3G, ssDNA deamination FAM/TAMRA fluorescence;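 active = inhibition of at least 40% at 20 µM, with no more than 30% in the related APOBEC3A deaminase screen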;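 also: plate controls were DMSO wells with A3G for no effect and wells lacking A3G enzyme for full effect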
Target sequence (Q9HC16 whole entry, looked up): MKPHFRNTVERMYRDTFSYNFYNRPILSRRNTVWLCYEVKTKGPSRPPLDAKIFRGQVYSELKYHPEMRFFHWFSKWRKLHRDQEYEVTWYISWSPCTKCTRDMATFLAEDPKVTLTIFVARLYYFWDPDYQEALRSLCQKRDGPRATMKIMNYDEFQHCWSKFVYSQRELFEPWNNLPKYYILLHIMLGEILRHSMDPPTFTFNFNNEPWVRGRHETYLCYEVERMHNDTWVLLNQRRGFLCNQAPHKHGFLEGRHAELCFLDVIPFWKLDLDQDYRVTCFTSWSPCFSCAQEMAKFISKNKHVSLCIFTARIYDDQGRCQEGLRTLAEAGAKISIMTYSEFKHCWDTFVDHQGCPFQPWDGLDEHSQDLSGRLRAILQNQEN
PfGluPho inh: PfG6PD (Plasmodium falciparum) enzyme inhibition. PfGluPho enzyme, NADPH resazurin-diaphorase fluorescence. inhibition, % at 20 µM. 0.78% of 350,000 active;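 active = inhibition reaching at least a set limit at 20 µM in the primary screen, cut at about 59% in these data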;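 also: 0% = DMSO wells with substrate and 100% = DMSO wells lacking glucose-6-phosphate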
GC-B act: GC-B (human) receptor activation; AID 1920062; activation, % at 10 µM; 0.11% of 370,000 active; HEK293-GC-B cells, CNP EC30, cGMP TR-FRET; 0% at EC30 CNP, 100% saturating CNP;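 active = activation at 10 µM reaching about 35% in either raw or pattern-adjusted values, limit read from the data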
Neddyl inh conf: cullin neddylation inhibition, confirmation. shares compounds with Neddyl block. TR-FRET cullin neddylation biochemical assay. calls only at 25 µM. 13% of 1,800 active. AID 652217; in the data active = inhibition above about 40%;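 also: neddylation substrate is the cullin 1 ring ligase complex with SKP2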
* = called active by the depositor; i = inactive; x = not tested or not shown; + = active, no number.

SMILES	Neddyl block	A3A deaminase	GC-A act	APOBEC3G inh	PfGluPho inh	GC-B act	Neddyl inh conf
COc1ccc(C(=O)NC2CCSc3ccccc32)cc1 (stereo unspecified)	-5	-1	2	-9	18	0	x
COC(=O)c1cc(OC)c(OC)c(OC)c1N	38*	-1	4	-1	-3	4	i
O=[N+]([O-])c1ccc(O)c(CNCc2ccccc2)c1	-18	x	-3	x	6	1	x
COc1ccc(C2C(C(=O)N3CCC(C)CC3)CC(=O)N2c2ccc(OC)cc2)cc1 (stereo unspecified)	x	x	-5	x	x	1	x
N=c1n(Cc2ccccc2)c2ccccc2n1CC(O)c1ccco1 (stereo unspecified)	39*	0	-13	-6	-6	-11	i
COc1ccccc1CCn1cnc(-c2ccc(Br)cc2)c1CC(C)C	x	x	2	x	x	3	x
CCN(CC)CCOC(=O)c1ccc(N/C=C(/C#N)c2nc(-c3ccc(OC)cc3)cs2)cc1	62*	-5	5	-9	11	0	i
O=C(C1CCCN1S(=O)(=O)c1cccc([N+](=O)[O-])c1)N1CCN(c2ccccc2)CC1 (stereo unspecified)	x	x	0	x	x	-1	x
COc1cccc(-n2c(N)c(C(=O)Nc3c(C)n(C)n(-c4ccccc4)c3=O)c3nc4ccccc4nc32)c1	51*	2	7	-4	31	3	i
S=C1Nc2ccccc2CS1	-1	x	1	x	4	4	x
CC(C)(C)OC(=O)n1ccc2ccc(-c3ccc4cc[nH]c4c3)cc21	x	x	-3	x	x	-6	x
CC(C)CSc1nnc(-c2ccco2)n1C	x	x	2	x	x	-2	x
N#C/C(=C/c1ccco1)C(N)=S	64*	7	2	8	26	2	i
C#CCNC(=O)C[C@H]1C[C@@]2(C(=O)OC)C(=C[C@H](C(C)C)O[C@@H]2C2CC2)N(CCCCCCCC)C1=O	x	x	1	x	x	-9	x
c1ccc2nc3c(nc2c1)c1ccccc1n3CCN1CCOCC1	7	1	4	-1	33	0	x
c1cnc2ccc(-c3ccc4ncccc4c3)cc2c1	45*	-3	-24	-5	7	-12	i
CCCCCC(=O)NC(NC(=S)N1CCOCC1)C(Cl)(Cl)Cl (stereo unspecified)	5	-2	1	1	-6	2	x
O=C1ON=C(c2ccccc2)/C1=C\c1ccco1	1	12	27	8	9	42*	x
O=C(N/N=C/c1nn(-c2ccccc2)cc1-c1ccccc1)c1ccncc1	39*	2	-2	-3	11	0	i
C[C@@H]1CN(c2ccc(N3CCN(C(=O)OC(C)(C)C)C[C@H]3C)cc2C#N)CCN1Cc1ccccc1	x	x	3	x	x	-1	x
CCOc1cc(NC(=O)c2ccco2)c(OCC)cc1NC(=O)CCc1ccccc1OC	41*	-6	2	-8	22	0	i
CCOC(=O)C1=C(C(=O)OCC)C2N(Cc3ccc(C#N)cc3)c3ccccc3[C@@]23C[C@@H](C(=O)OC)N(S(=O)(=O)c2cccs2)C3=N1 (stereo partly specified)	x	x	0	x	x	5	x
CSc1ccc(/C=C(\NC(=O)c2ccc(C)cc2)C(=O)Nc2cccc(C)c2)cc1	54*	1	-1	-3	-7	6	i
Cc1ccc(S(=O)(=O)Nc2ccc3cn[nH]c3c2)c(C)c1	-17	-1	-4	-7	37	-7	x
Cc1ccc(NC(=S)NNC(=O)CSc2nnc(SCc3cccc4ccccc34)s2)cc1	x	x	0	x	x	-1	x
SMILES	Neddyl block	A3A deaminase	GC-A act	APOBEC3G inh	PfGluPho inh	GC-B act	Neddyl inh conf
Cc1nc(-c2cccc3ccccc23)ccc1C(=O)O	43*	-5	2	-8	-23	-2	i
COC(=O)[C@]12C[C@H](CC(=O)N3CCCC3)C(=O)N(Cc3ccc(Cl)cc3Cl)C1=C[C@H](COCc1ccccc1)O[C@@H]2C	x	x	1	x	x	0	x
COc1cc2oc(-c3ccc(O)cc3)cc(=O)c2c(OC)c1O	40*	-1	5	-5	22	1	i
COc1ccc(/C=C/C(=O)NC(=S)NNC(=O)c2cc(OC)c(OC)c(OC)c2)cc1	48*	-4	-2	-2	-35	0	i
O=C(Nc1ccc(Cl)c(Cl)c1)c1ccc(Cl)c(Cl)c1	14	-2	6	-1	6	-6	x
Cc1ccc2c(c1)C1CS(=O)(=O)N(Cc3ccc(F)cc3)CN1C2 (stereo unspecified)	x	x	-3	x	x	-1	x
O=c1[nH]c(/C(Cl)=C/c2cccc(F)c2)nc2cc(C(F)(F)F)ccc12	41*	-2	-2	-11	-2	6	i
CC(C)[C@H](NS(=O)(=O)c1ccc(F)cc1F)C(=O)N1CCC[C@H]1C(=O)NCCc1ccccc1Cl	x	x	0	x	x	5	x
CN(C)c1cccc(C(=O)NC2CCCc3ccccc32)c1 (stereo unspecified)	48*	-3	2	-5	2	-5	i
COc1ccc2ccccc2c1CN1CCN(c2ncc(Cc3ccccc3)cn2)CC1	x	x	1	x	x	7	x
CN1c2ccccc2C(O)=C(C(=S)Nc2ccc(F)c(Cl)c2)S1(=O)=O	44*	1	4	-1	-23	-2	i
COc1cc(C=Nn2c(-c3ccc(F)cc3)n[nH]c2=S)ccc1OCc1ccccc1	x	x	-7	x	x	-7	x
C[C@@H]1COc2cc(Br)ccc2S(=O)(=O)N1Cc1cn(Cc2ccc(Cl)cc2)nn1	x	x	-6	x	x	-3	x
CCc1cc(=O)oc2cc(OS(C)(=O)=O)ccc12	42*	-2	-4	-9	-13	-5	x
CC(C)C[C@H]1COc2cccc(F)c2S(=O)(=O)N1Cc1cn(Cc2ccc(C(F)(F)F)cc2)nn1	x	x	3	x	x	6	x
CCCCCCCCN1C(=O)[C@@H](CC(=O)N2CCN(C(=O)c3ccco3)CC2)C[C@@]2(C(=O)OC)C1=C[C@H](C(C)C)O[C@@H]2C1CC1	x	x	0	x	x	-5	x
CC(=O)c1c(C)n(-c2cccc(Cl)c2)c2ccc(O)cc12	9	-3	66*	-5	10	11	x
COc1cc(C2C(C#N)=C(N)N(c3ccc(F)cc3)C3=C2S(=O)(=O)CC3)ccc1O (stereo unspecified)	47*	-2	-1	-6	25	-6	i
Cn1ncc2cc3c(Nc4ccc(Cl)cc4)cccc3nc21	57*	x	-27	x	x	-22	+
Nc1ccc(C(=O)N/N=C/c2cn(Cc3cccc(F)c3)c3ccccc23)cc1	43*	0	3	-7	2	2	i
O=C1CCC2(CCC(c3ccccc3)CC2)N1CCCO (stereo unspecified)	x	x	6	x	x	3	x
COc1cc(/C=N/NC(=O)c2ccc(CSc3nc4ccccc4[nH]3)cc2)cc(OC)c1OC	49*	-2	7	-13	18	5	+

High-throughput results deposited in PubChem by Sanford-Burnham Center for Chemical Genomics.
